Compound activity (PubChem BioAssay)
A selection: hits, their analogues and other compounds. The true share with any hit is near 2.1%.
GalR3 antagonist: antagonists of human GalR3; HEK293 GalR3-CNG cAMP membrane potential fluorescence; galR3 body fused to GalR1 C-terminus; AID 651719; inhibition, % at 3 µM; 0.44% of 360,000 active;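 active = inhibition above the screen-wide average plus 3 SD, cut at about 13% in these data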;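 note: forskolin and galanin both at EC90 stimulate the cells; cAMP rise reported by CNG channel membrane potential dye signal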
Target sequence (O60755 1-299 limits assumed): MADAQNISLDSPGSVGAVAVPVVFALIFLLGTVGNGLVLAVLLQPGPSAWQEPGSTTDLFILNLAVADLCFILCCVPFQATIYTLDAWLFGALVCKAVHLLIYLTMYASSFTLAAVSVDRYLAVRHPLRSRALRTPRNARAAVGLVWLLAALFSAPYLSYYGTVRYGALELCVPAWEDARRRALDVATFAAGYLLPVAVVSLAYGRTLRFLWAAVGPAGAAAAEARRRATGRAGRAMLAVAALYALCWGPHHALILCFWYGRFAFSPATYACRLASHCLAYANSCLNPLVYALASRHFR
aDG glyco up: increases alpha dystroglycan glycosylation; Pro5-aDG cells, alpha-DG glycosylation AlphaScreen (IIH6); 0% Pro5, 100% B10-LARGE cell signal; activation, % at 10 µM; 0.22% of 360,000 active; AID 624168;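 active = activation of at least 8% versus controls, or a plate z-score of at least 8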;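 note: Pro5 are CHO cells carrying HIG-tagged alpha-DG that lacks glycosylation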
COUP-TFII inh: blocks human COUP-TFII nuclear receptor; inhibition, % at 8.6 µM; HEK293T NGFI-A luciferase reporter, luminescence; 0.7% of 370,000 active; P24468;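 active = inhibition above a per-plate cutoff, mean inhibition of test wells between control levels plus 3 SD, cut at about 38% in these data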;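 note: cells cotransfected with COUP-TFII expression vector driving the NGFI-A reporter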
Gli-Sufu block: blocks Gli-Sufu signaling in a luciferase reporter; Sufu-KO-LIGHT fibroblasts, Gli luciferase reporter luminescence; inhibition, % at 5 µM; 0.74% of 340,000 active; AID 588413;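 active = inhibition above about 55%, limit read from the data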
HIV Env fusion: blocks HIV Env-driven cell-cell fusion; 1.1% of 360,000 active; HeLa-JRFL Env/CEM21 cell fusion, luciferase; inhibition, % at 12.3 µM;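 active = mean replicate inhibition score of at least 50 and every replicate individually at or above 50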
Hits are given with their value; i = inactive; ? = inconclusive; nt = no result given; [ ] = dose if it differs, or a comment.

SMILES | GalR3 antagonist | aDG glyco up | COUP-TFII inh | Gli-Sufu block | HIV Env fusion
CCCCN1/C(=C/c2cccc[n+]2C)Sc2cc(NC(C)=O)ccc21 | i | i | i | i | i
CCOc1ccc(N(C)S(=O)(=O)c2ccc(C)c(C(=O)OCC(=O)c3c[nH]c4ccccc34)c2)cc1 | i | i | i | i | 58.2
COC(=O)C[C@H]1C[C@@H]2c3cc(NC(=O)c4cccnc4)ccc3O[C@@H]2[C@H](CO)O1 | nt | nt | nt | nt | i
C[C@H]1CCCCO[C@H](CN(C)C(=O)Nc2ccc(C(F)(F)F)cc2)[C@@H](C)CN([C@@H](C)CO)C(=O)c2cc(NC(=O)Nc3ccc(C(F)(F)F)cc3)ccc2O1 | nt | nt | nt | nt | i
CCc1n[nH]c(=S)n1/N=C/c1c(O)ccc2ccccc12 | i | i | i | i | 56.1
CC(C)c1ccc(-n2nnnc2SCC(=O)NC2CC2)cc1 | i | i | i | i | 64
CCn1c(=O)c(CCC(=O)N2CCN(c3ccccn3)CC2)c(C)c2c(C)nn(-c3cccc(C)c3)c21 | i | i | i | i | 58.2
COc1ccccc1OCC(=O)c1[nH]c(C)c(C(C)=O)c1C | i | i | i | i | 74
C[C@H]1CN([C@@H](C)CO)C(=O)c2cccc(NC(=O)C3CC3)c2O[C@@H]1CN(C)C(=O)NC1CCCCC1 | nt | nt | nt | nt | i
COc1cc(-c2ccc3sc(-c4ccsc4)c(C#CCO)c3c2)cc(OC)c1OC | i | i | i | i | i
CC(C)(C)NC(=O)C(c1ccccc1)N(Cc1cccs1)C(=O)c1csnn1 (stereo not given) | i | i | i | i | 71.9
C=CS(=O)(=O)c1ccc(Oc2ccc(S(=O)(=O)C=C)cc2)cc1 | i | i | 74.6 | i | i
CCN(C[C@H]1N[C@@](CC)(C(=O)OC)[C@H]2C(=O)N(Cc3ccccc3)C(=O)[C@@H]12)C(=O)c1ccc(C(C)(C)C)cc1 | i | i | i | i | ?
COc1ccc(NC(=S)NCCCN2CCN(C3CCCCC3)CC2)cc1 | i | i | i | i | 62.8
COc1ccc([Si](C)(C)[C@@H]2[C@@H](CCO)O[C@]3(C(=O)N4c5c(cc(OC)cc53)C(C)=CC4(C)C)[C@H]2C)cc1 | nt | nt | nt | nt | 90[16.7 µM]
COc1ccc(OC)c(N(CC(=O)NCCSC2CCCCC2)S(=O)(=O)c2ccccc2)c1 | i | i | i | i | 58.5
O=C(C[C@H]1C=C[C@@H](NC(=O)Nc2ccccc2F)[C@H](CO)O1)NCc1ccc(-c2ccccc2)cc1 | nt | nt | nt | nt | 56.6[16.7 µM]
CCCc1cc(=O)oc2c3c(cc(OCC(=O)NCc4ccccn4)c12)OC(C)(C)CC3 | 16.4 | i | i | i | nt
Cc1ccc(N(C)C(=O)CCS(=O)(=O)c2cc3c(cc2Cl)NC(=O)CO3)cc1 | nt | i | i | i | i
CCc1cnc(N2[C@H](C#N)[C@H](c3ccc(C#Cc4ccccc4F)cc3)[C@H]2CO)s1 | nt | nt | nt | nt | 64.9[16.7 µM]
C[C@H]1CN([C@@H](C)CO)C(=O)c2cc(NC(=O)C3CC3)ccc2O[C@@H]1CN(C)Cc1ccc(C(=O)Nc2ccccc2N)cc1 | nt | nt | nt | nt | i
Cc1cc(C)c(C(=O)Cn2cnc3cc([N+](=O)[O-])ccc3c2=O)cc1C | i | i | i | i | i
CCn1c(=O)cc(SCC(=O)N2CCOCC2)c2ccccc21 | i | i | i | i | i
Cc1ccc(-c2nc(CSCC(=O)N3CCOCC3)c(C)o2)cc1 | i | i | i | i | i
COCCNC(=S)N(Cc1cc2cc(C)ccc2n2nnnc12)C1CCCC1 | i | i | i | i | 60
SMILES | GalR3 antagonist | aDG glyco up | COUP-TFII inh | Gli-Sufu block | HIV Env fusion
C[C@H]1CCCCO[C@H](CN(C)C)[C@@H](C)CN([C@@H](C)CO)C(=O)c2cc(NS(=O)(=O)c3ccccc3)ccc2O1 | nt | nt | nt | nt | i
C[C@@H]1CN([C@@H](C)CO)C(=O)c2cccc(NC(=O)C3CCCCC3)c2O[C@H]1CN(C)Cc1ccccc1 | nt | nt | nt | nt | 62.6[16.7 µM]
CC[C@@]1(C(=O)OC)N[C@H](CN(C)C(=O)Nc2ccc(C(F)(F)F)cc2)[C@@H]2C(=O)N(Cc3ccccc3)C(=O)[C@@H]21 | i | i | i | i | 85
O=S(=O)(c1cc(F)ccc1F)N1CCC2(CC1)OCCO2 | i | i | i | i | 59.7
O=C1c2ccc3c4c(ccc(c24)C(=O)N1c1cccc(O)c1)C(=O)N(c1cccc(O)c1)C3=O | i | 4.0 | i | i | i
CC(C)NC(=O)Nc1ccc2c(c1)C(=O)N([C@H](C)CO)C[C@H](C)[C@@H](CN(C)S(=O)(=O)c1cn(C)cn1)OCCCC[C@@H](C)O2 | nt | nt | nt | nt | i
C[C@@H]1CN([C@H](C)CO)C(=O)c2cccc(N(C)C)c2O[C@H]1CN(C)S(=O)(=O)c1cccs1 | nt | nt | nt | nt | i
Cc1ccc(S(=O)(=O)Nc2ccc3c(c2)C(=O)N([C@@H](C)CO)C[C@@H](C)[C@H](CN(C)Cc2ccc(C(F)(F)F)cc2)OCCCC[C@@H](C)O3)cc1 | nt | nt | nt | nt | 107.8[16.7 µM]
C[C@@H]1CN([C@H](C)CO)C(=O)c2cc(NC(=O)Nc3ccc(C(F)(F)F)cc3)ccc2O[C@@H](C)CCCCO[C@H]1CN(C)C(=O)Nc1ccc(C(F)(F)F)cc1 | nt | nt | nt | nt | 115.2[16.7 µM]
CCCCOc1ccc(S(=O)(=O)Nc2cccnc2)cc1 | i | i | i | i | 69.1
COc1ccc(Cl)cc1NC(=O)NC(C)C | i | i | i | i | i
Cc1ccc(S(=O)(=O)N2CCN(C(=O)c3c(C)nn(-c4ccccc4)c3Cl)CC2)cc1 | i | i | i | i | nt
C[C@@H]1CN([C@@H](C)CO)C(=O)c2cc(-c3ccc(F)cc3)cnc2O[C@H]1CN(C)CC1CCCC1 | nt | nt | nt | nt | i
O=C(C[C@H]1C[C@H]2c3cc(NC(=O)C4CCC4)ccc3O[C@H]2[C@@H](CO)O1)NCc1cccc(F)c1 | nt | nt | nt | nt | i
CCOC(=O)COc1nc2c(c(-c3ccco3)c1C#N)CCc1ccccc1-2 | i | i | i | i | 56.7
Oc1ccc(Cl)cc1-c1cc(C(F)(F)C(F)F)nc(-c2ccccc2)n1 | i | i | i | i | 66.5
